Assay [1] can be described thus: APR_HepG2_P-H2AX_72hr: Apredica 72-hour HepG2 Assay for H2AX Phosphorylation (AID 2282916).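 Further: phospho-histone H2A.x immunostain intensity per cell marking DNA damage.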 The note with it: imaging, actives raise or lower the signal. The method in brief:
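Human hepatoma HepG2 cells are dosed across ten concentrations (0.39 to 200 uM, 0.5% v/v DMSO) and incubated 72 hr. Phospho-histone H2A.x is then detected by antibody staining alongside c-Jun and Hoechst, and quantified by automated fluorescence imaging.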

Assay [2] in a line: APR_HepG2_MitoMembPot_72hr: Apredica 72-hour HepG2 Assay for Mitochondrial Membrane Potential (AID 2282917). The following applies: imaging, actives raise or lower the signal. Summed up:
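Membrane potential read by MitoTracker Red CMXRos (250 nM, 30 min, pre-fixation) fluorescence imaging of HepG2 after 72 hr exposure. Ten concentrations, 0.39–200 uM, duplicate wells, 0.5% DMSO; fitted in both directions against DMSO baseline.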

A short description of assay [3]: APR_HepG2_MitoticArrest_72hr: Apredica 72-hour HepG2 Assay for Mitotic Arrest (AID 2282918). The following applies: high-content imaging, actives raise or lower the signal. Summed up: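 HepG2 cells treated 72 h at 0.39–200 uM, 0.5% DMSO final; formaldehyde-fixed, stained with Hoechst 33342 and phospho-histone H3 antibody, imaged by high-content fluorescence; bidirectional fit versus DMSO.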

The nature of assay [4]: APR_HepG2_MicrotubuleCSK_72hr: Apredica 72-hour HepG2 Assay for Microtubule CSK Stabilty (AID 2282919). The following applies: HepG2 microtubule cytoskeleton, high-content imaging, actives raise or lower the signal. Summed up: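 High-content imaging of alpha-tubulin staining in fixed HepG2 cells after 72 hr treatment with ten concentrations from 0.39 to 200 uM (0.5% DMSO). Fitting was bidirectional against DMSO; taxol served as positive control.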

The nature of assay [5]: APR_HepG2_P-H2AX_24hr: Apredica 24-hour HepG2 Assay for H2AX Phosphorylation (AID 2282920). The note with it: high-content imaging, actives raise or lower the signal. Summed up:
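HepG2 cells dosed 24 h at 0.39–200 uM (10 points, duplicate, 0.5% DMSO final). Formaldehyde-fixed and permeabilized, then immunostained for phospho-H2A.x with Hoechst. Fluorescence quantified by high-content imaging, fitted bidirectionally versus DMSO.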

Assay [6] can be described thus: APR_HepG2_StressKinase_72hr: Apredica 72-hour HepG2 Assay for Stress Kinase (AID 2282921). The note with it: HepG2 stress kinase (phospho-c-Jun) imaging, actives raise or lower the signal. The method in brief:
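After a 72 h compound treatment spanning 0.39 to 200 uM, formaldehyde-fixed cells are labelled for phosphorylated c-Jun and nuclei, imaged by automated fluorescence microscopy, and activity is fitted in both directions relative to DMSO controls.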

Assay [7] can be described thus: APR_HepG2_StressKinase_24hr: Apredica 24-hour HepG2 Assay for Stress Kinase (AID 2282922). The following applies: HepG2 stress kinase (phospho-c-Jun) imaging, actives raise or lower the signal. Summed up: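 High-content imaging of phospho-c-Jun immunofluorescence in fixed, permeabilized HepG2 cells after 24 h dosing. Ten concentrations, 0.39 to 200 uM, run in duplicate at 0.5% v/v DMSO; gain or loss of signal versus DMSO.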

Assay [8] can be described thus: APR_HepG2_p53Act_72hr: Apredica 72-hour HepG2 Assay for p53 Activation (AID 2282923).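 Further: average cellular p53 protein immunofluorescence intensity in HepG2 cells.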 The note with it: high-content imaging, actives raise or lower the signal. The method in brief:
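Imaging-based endpoint: after 72 hr compound exposure (up to 200 uM, 0.5% DMSO), fixed and permeabilized monolayers were labelled with anti-p53 antibody and imaged; signal change in either direction was fitted relative to DMSO controls.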

Assay [9] can be described thus: APR_HepG2_MitoMass_72hr: Apredica 72-hour HepG2 Assay for Mitochondrial Mass (AID 2282924).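 Further: MitoTracker Red CMXRos stain intensity per cell imaged as mitochondrial mass.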 The note with it: high-content imaging, actives raise or lower the signal. The method in brief:
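Readout is imaged MitoTracker Red (250 nM, 30 min, pre-fixation) signal, fitted bidirectionally against DMSO baseline. Human HepG2 liver cells received compound 0.39–200 uM in duplicate for 72 hr, final DMSO 0.5%.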

Assay [10] can be described thus: APR_HepG2_NuclearSize_72hr: Apredica 72-hour HepG2 Assay for Nuclear Size (AID 2282925). The following applies: high-content imaging, actives raise or lower the signal. The method in brief:
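Nuclear size was read by high-content imaging of Hoechst 33342 stain after formaldehyde fixation. Compounds ran 72 h on HepG2 at 0.39 to 200 uM, with final DMSO 0.5% v/v. Curves fitted both directions relative to DMSO control.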

Assay [11] in a line: ATG_CRE_CIS: Attagene CIS-FACTORIAL HepG2 Assay for human cAMP Responsive Element (CRE) binding protein 3 (AID 2282926). The note with it: HepG2 CRE cis-reporter, Attagene multiplexed mRNA; actives raise or lower the signal. The method in brief: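 Induced reporter mRNA from a CRE cis element, measured in HepG2 among many multiplexed units at 24 h. Detection used RT-PCR plus capillary electrophoresis of fluorescent fragments; DMSO served as negative control.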

Assay [12] deals with CCAAT/enhancer-binding protein beta (Homo sapiens) (UniProt P17676). Nature of the assay: ATG_C_EBP_CIS: Attagene CIS-FACTORIAL HepG2 Assay for human CCAAT/Enhancer Binding Protein (C/EBP) beta (AID 2282927). The note with it: HepG2 Attagene cis-factorial transcription factor reporter; actives raise or lower the signal. The method in brief:
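Endogenous transcription factor activity in human liver HepG2 cells is inferred from induction of a CEBPB-linked reporter mRNA. Exposure lasts 24 h; activity is fitted in both directions relative to DMSO.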

Assay [13] is described as follows: ATG_CMV_CIS: Attagene CIS-FACTORIAL HepG2 Assay for human CMV (Internal Marker) (AID 2282928).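 Further: endpoint acts as a background internal control marker rather than a target.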 The following applies: HepG2 CMV promoter reporter, transcription factor profiling; actives raise or lower the signal. Summed up: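 Bidirectional fits against DMSO are applied to reporter mRNA, read by RT-PCR with capillary electrophoresis, from HepG2 cells exposed 24 h. The endpoint serves as an internal CMV background marker within the cis-factorial reporter panel.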

The nature of assay [14]: ATG_DR4_LXR_CIS: Attagene CIS-FACTORIAL HepG2 Assay for human Liver X Receptor (LXR), DR4 submotif (AID 2282929). The following applies: HepG2 Attagene DR4 cis-reporter, mRNA transcription; actives raise or lower the signal. Summed up:
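Transiently transfected HepG2 liver cells; cis-regulated reporters; 24 h dosing. RT-PCR plus CE read-out of reporter mRNA. DMSO baseline, bidirectional curve fitting.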

Assay [15] has as its target Aryl hydrocarbon receptor (Homo sapiens) (UniProt P35869). As to the kind of experiment: ATG_Ahr_CIS: Attagene CIS-FACTORIAL HepG2 Assay for human Aryl Hydrocarbon Receptor (Ahr) (AID 2282930). The note with it: HepG2 AhR cis-factorial reporter transcription; actives raise or lower the signal. The method in brief: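 Transient MRTU transfection of HepG2 → 24 h compound exposure → total RNA, oligo(dT) RT → PCR, 6-FAM extension, HpaI cut → CE fluorescence. DMSO = baseline; bidirectional curve fit.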

Assay [16] is described as follows: ATG_AP_2_CIS: Attagene CIS-FACTORIAL HepG2 Assay for human Activator Protein 2 (AP-2) (AID 2282932). The following applies: HepG2 AP-2 cis-reporter, Attagene transcription factor profiling; actives raise or lower the signal. The method in brief:
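Endogenous transcription factor activity is reported through transfected multiplex reporter constructs in HepG2, after 24 h of compound exposure. Transcripts were quantified by RT-PCR and capillary electrophoresis of fluorescent fragments. Bidirectional fit against DMSO.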

Assay [17] is described as follows: ATG_BRE_CIS: Attagene CIS-FACTORIAL HepG2 Assay for human Bone Morphogenetic Protein (BMP) Response Element (BRE) (AID 2282933). The following applies: HepG2 BMP response element reporter, Attagene transcription factor profiling; actives raise or lower the signal. The method in brief: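 HepG2 cells transiently transfected with CIS reporter units (endogenous TF activity, BMP response element), dosed 24 h. Reporter mRNA quantified by RT-PCR, fluorescent labelling and capillary electrophoresis; bidirectional fit vs DMSO baseline.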

Assay [18] deals with Retinoic acid receptor alpha (Homo sapiens) (UniProt P10276). Nature of the assay: ATG_DR5_RAR_CIS: Attagene CIS-FACTORIAL HepG2 Assay for human Retinoic Acid Receptor Alpha (RARE), DR5 submotif (AID 2282934).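 On AC50: reporter responds to endogenous RAR alpha beta and gamma in HepG2 not RARA alone.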 The following applies: HepG2 Attagene cis-factorial RARE DR5 reporter, mRNA; actives raise or lower the signal. Summed up: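 Transient MRTU transfection of HepG2; 24 h compound treatment; TriZol RNA, oligo(dT) RT, PCR, FAM labelling, capillary electrophoresis. Bidirectional fit vs DMSO. Endogenous TF activity at DR5 RARE.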

In assay [19] the target is Transcription factor E2F1 (Homo sapiens) (UniProt Q01094). As to the kind of experiment: ATG_E2F_CIS: Attagene CIS-FACTORIAL HepG2 Assay for human E2F Transcription Factor 1 (AID 2282935). The note with it: HepG2 Attagene cis-reporter, E2F reporter RNA transcripts; actives raise or lower the signal. Summed up:
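Gain or loss of reporter transcript, fitted against DMSO, reflects E2F1-driven transcription. Transiently transfected HepG2 dosed 24 h before RNA isolation. Quantified by fluorescent RT-PCR products separated by capillary electrophoresis.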

Assay [20] can be described thus: ATG_AP_1_CIS: Attagene CIS-FACTORIAL HepG2 Assay for human Activator Protein 1 (AP-1) (AID 2282931). The note with it: HepG2 Attagene cis-factorial AP-1 reporter mRNA; actives raise or lower the signal. Summed up:
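We transfected HepG2 cells transiently with a set of cis-regulated reporter transcription units, dosed them for 24 h, and quantified reporter mRNA via RT-PCR and capillary electrophoresis, scoring gain or loss of signal relative to DMSO.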

By AC50 is commonly meant the concentration giving half of the maximal activity seen.

The source made the active and inactive calls. How the source made its calls: active means hit-call score of the fitted dose curve at least 0.9, where 1 is the maximum; inactive means score below 0.9.

Chain of Transcription factor E2F1 (Homo sapiens) (Q01094 whole entry, looked up): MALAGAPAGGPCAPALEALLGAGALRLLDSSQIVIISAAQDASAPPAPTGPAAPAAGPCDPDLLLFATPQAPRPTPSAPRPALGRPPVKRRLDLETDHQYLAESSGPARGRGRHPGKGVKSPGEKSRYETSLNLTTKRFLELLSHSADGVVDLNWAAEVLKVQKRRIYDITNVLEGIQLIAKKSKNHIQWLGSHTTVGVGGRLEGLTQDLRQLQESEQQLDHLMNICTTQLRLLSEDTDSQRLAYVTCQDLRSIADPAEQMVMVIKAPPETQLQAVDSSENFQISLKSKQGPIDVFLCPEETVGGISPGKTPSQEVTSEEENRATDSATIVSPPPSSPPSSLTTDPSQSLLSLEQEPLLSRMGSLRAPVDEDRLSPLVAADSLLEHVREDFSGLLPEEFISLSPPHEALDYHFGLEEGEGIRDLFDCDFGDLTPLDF
Chain of CCAAT/enhancer-binding protein beta (Homo sapiens) (P17676 whole entry, looked up): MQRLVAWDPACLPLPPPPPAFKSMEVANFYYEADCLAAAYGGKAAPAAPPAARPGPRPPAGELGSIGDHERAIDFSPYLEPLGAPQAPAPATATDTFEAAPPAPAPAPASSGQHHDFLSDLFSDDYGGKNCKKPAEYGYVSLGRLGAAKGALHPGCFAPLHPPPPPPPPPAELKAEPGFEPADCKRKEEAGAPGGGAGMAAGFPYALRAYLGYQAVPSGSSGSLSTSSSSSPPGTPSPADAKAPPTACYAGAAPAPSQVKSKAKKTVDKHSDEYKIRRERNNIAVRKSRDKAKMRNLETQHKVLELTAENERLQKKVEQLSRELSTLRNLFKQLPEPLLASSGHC
Chain of Aryl hydrocarbon receptor (Homo sapiens) (P35869 whole entry, looked up): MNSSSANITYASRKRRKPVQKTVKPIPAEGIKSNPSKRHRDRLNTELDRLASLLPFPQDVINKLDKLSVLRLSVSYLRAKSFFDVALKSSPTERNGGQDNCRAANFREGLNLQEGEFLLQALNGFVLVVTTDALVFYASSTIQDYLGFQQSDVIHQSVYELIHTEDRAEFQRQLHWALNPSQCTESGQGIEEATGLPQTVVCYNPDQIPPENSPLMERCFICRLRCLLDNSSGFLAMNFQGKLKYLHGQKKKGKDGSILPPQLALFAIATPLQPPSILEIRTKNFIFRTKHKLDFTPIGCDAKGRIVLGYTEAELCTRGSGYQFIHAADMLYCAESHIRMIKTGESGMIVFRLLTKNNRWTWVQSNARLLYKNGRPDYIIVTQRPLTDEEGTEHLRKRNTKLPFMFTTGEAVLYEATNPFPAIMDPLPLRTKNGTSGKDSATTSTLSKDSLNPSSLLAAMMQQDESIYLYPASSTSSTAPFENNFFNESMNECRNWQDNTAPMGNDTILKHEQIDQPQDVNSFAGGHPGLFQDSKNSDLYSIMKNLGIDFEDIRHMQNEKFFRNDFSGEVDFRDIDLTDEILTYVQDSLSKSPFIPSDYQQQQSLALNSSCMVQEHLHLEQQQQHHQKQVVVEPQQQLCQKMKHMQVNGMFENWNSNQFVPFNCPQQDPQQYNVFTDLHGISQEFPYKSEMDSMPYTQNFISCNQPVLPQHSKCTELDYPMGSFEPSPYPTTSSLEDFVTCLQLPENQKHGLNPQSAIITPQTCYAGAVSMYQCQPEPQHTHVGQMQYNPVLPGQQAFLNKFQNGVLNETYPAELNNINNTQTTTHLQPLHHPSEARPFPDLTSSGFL
Chain of Retinoic acid receptor alpha (Homo sapiens) (P10276 whole entry, looked up): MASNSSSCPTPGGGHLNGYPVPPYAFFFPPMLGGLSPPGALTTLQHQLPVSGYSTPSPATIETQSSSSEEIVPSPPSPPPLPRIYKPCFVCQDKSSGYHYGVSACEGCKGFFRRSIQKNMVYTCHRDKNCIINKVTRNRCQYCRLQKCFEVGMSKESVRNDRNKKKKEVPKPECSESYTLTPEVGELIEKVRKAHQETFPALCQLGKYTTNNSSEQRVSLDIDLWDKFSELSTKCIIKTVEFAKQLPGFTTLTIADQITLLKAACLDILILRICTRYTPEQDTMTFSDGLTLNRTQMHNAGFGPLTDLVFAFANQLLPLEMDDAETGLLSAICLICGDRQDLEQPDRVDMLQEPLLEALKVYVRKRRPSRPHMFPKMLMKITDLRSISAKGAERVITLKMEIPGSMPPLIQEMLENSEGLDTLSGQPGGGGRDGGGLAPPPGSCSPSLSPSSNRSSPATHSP

Turning to `CC1=NNC(=O)N(/N=C/c2cccnc2)C1`, the compound was called inactive in assay [1], in assay [2], in assay [3], in [4], in [5] and in assay [6]. The result in assay [7], in [8], in assay [9], in assay [10], in [11] and in assay [12] was inactive. For the same compound, the result in assay [13], in assay [14], in assay [15], in [16], in assay [17] and in assay [18] was inactive. In assay [19], the compound was called inactive.
Consider `CN(C)C(=O)Nc1cccc(C(F)(F)F)c1`, for which the call in [1], in [2], in assay [3], in assay [4], in [5] and in [6] was inactive. Also, the call in assay [7], in assay [8], in assay [9], in assay [10], in [11] and in assay [12] was inactive. The result in [13], in assay [14], in assay [15], in assay [20], in assay [16] and in assay [17] was inactive. The compound was classed as inactive in [18] and in assay [19].
`CSC1=N[C@@](C)(c2ccccc2)C(=O)N1Nc1ccccc1`: the call in assay [1], in assay [2], in assay [3], in assay [5], in [6] and in assay [7] was inactive. Besides, the call in assay [8], in assay [9], in assay [10], in [13], in assay [14] and in [16] was inactive. In addition, the compound was called inactive in assay [19]. Moreover, the AC50 in assay [4] was 38.6 µM (active); in assay [11], 4.24 µM (active); in assay [12] it was 6.21 µM (active); in assay [15], 50 µM (active); in assay [17] it was 5.2 µM (active).
As to `CNc1cnn(-c2cccc(C(F)(F)F)c2)c(=O)c1Cl`, the compound was called inactive in assay [1], in assay [2], in assay [3], in assay [4], in assay [5] and in [6]. Further, the outcome in assay [7], in [8], in [9], in [10], in assay [12] and in [13] was inactive. The outcome in assay [14], in assay [15], in [16], in [18] and in assay [19] was inactive. The values for the half-maximal activity concentration (AC50) in assay [11] and in assay [17] were 19.7 µM (active) and 17.8 µM (active), respectively.
Consider `C#CCC1=C(C)C(OC(=O)C2C(C=C(C)C)C2(C)C)CC1=O` (centres undefined), for which the outcome in assay [1], in [2], in assay [3], in assay [4], in assay [5] and in assay [6] was inactive. For the same compound, the compound was called inactive in [7], in assay [8], in [9], in assay [10], in assay [13] and in assay [19]. The AC50 is 27.1 µM (active) in [11]; 21.7 µM (active) in [12]; 50 µM (active) in [14]; 78.6 µM (active) in [15]; 74.9 µM (active) in assay [16]; 9.01 µM (active) in assay [17]. The AC50 in assay [18] is 9.92 µM (active).
With `CCOP(=S)(OCC)Oc1ccc2c(C)c(Cl)c(=O)oc2c1`, the half-maximal activity concentration (AC50) in assay [1] was 100 µM (active); in assay [3], 93.2 µM (active); in assay [4], 40.5 µM (active); in [18], 1.59 µM (active). For the same compound, the result in assay [2], in assay [5], in [6], in assay [7], in assay [8] and in assay [9] was inactive. Also, the result in [10], in [11], in assay [12], in assay [13], in assay [14] and in assay [15] was inactive. For the same compound, the compound was called inactive in assay [20], in assay [16], in assay [17] and in assay [19].
With `CCOP(=S)(Oc1cnc(C(C)(C)C)nc1)OC(C)C` (centres undefined), the outcome in assay [1], in assay [2], in assay [3], in assay [5], in assay [6] and in assay [7] was inactive. Moreover, the outcome in assay [8], in [9], in assay [10], in assay [11], in assay [15] and in assay [16] was inactive. The compound was classed as inactive in [19]. For the same compound, the half-maximal activity concentration (AC50) in assay [4] was 66.5 µM (active); in assay [12] it was 2.22 µM (active); in assay [13], 50 µM (active); in [20], 62.2 µM (active); in [17], 50 µM (active); in [18] it was 12 µM (active).
